Data reported in PubChem BioAssay (NCATS).
Inconclusive results are not listed. A number with no mark means an inactive call. Activity calls are given as the source filed them. Calls follow the shape of the dose curve; as a rule, active = well fitted cell-killing curve with a large enough effect; inconclusive = small, poorly fitted or top-dose-only effect, or effect the other way; inactive = no such curve, though single readings can be large or run the other way.

Experiment: Quantitative High-Throughput drug screen in 47 multiple myeloma cell lines against the NCATS MIPE library collection: KMS27_JCRB cell viability assay (AID 1918970); also: nearly all actives have a fitted effect of over 30% in size
Details: KMS27 myeloma cells, CellTiter-Glo ATP viability, 48 h; series mostly up to 45.8 µM; viability (% of DMSO): at the top concentration
Source text: PI: Beverly A. Mock Ph.D.
Laboratory of Cancer Biology and Genetics,
Center for Cancer Research, National Cancer Institute,
National Institute of Health, Bethesda, Maryland
Drug resistance and disease progression are common in multiple myeloma (MM) patients, underscoring the need for new therapeutic combinations. […] We hypothesized that effective combinations would reduce MYC expression and enhance p16 activity. […] These preclinical data identify potentially useful drug combinations for evaluation in drug-resistant MM and reveal potential mechanisms of combined drug sensitivity.
Described herein is the primary MIPE qHTS used to cherrypick compounds. Validated compounds were then further tested for potential synergistic activiy.
[1] Peat TJ, Gaikwad SM, Dubois W, Gyabaah-Kessie N, Zhang S, Gorjifard S, Phyo Z, Andres M, Hughitt VK, Simpson RM, Miller MA, Girvin AT, Taylor A, Williams D, D'Antonio N, Zhang Y, Rajagopalan A, Flietner E, Wilson K, Zhang X, Shinn P, Klumpp-Thomas C, McKnight C, Itkin Z, Chen L, Kazandijian D, Zhang J, Michalowski AM, Simmons JK, Keats J, Thomas CJ, Mock BA. Drug combinations identified by high-throughput screening promote cell cycle transition and upregulate Smad pathways in myeloma. […] Epub 2023 Jun 24. PMID: 37356470; PMCID: PMC10408729.
SEQUENCE No. (e.g., 1, 2, 3, etc.); […] (e.g., Cells, Incubation, Reagent, etc.); VALUE and DESCRIPTION.
1; Cells; 5 uL; white, solid bottom 1536-well Greiner assay plate.
2; Compounds; 23 nL; Kalypsis pin tool (Wako USA) equipped with a 1536-well pin head to transfer to the assay plates.
3; Incubation; 48 hours; 37C incubation.
4; Reagent;5uL; CellTiter Glo (Promega).
5; Detector; 425V; Luminescence; Viewlux PerkinElmer.
NOTES (numbers refer to Sequence numbers above)
1. The cell-based screening methods employed in this study were like those previously published. Briefly, the corresponding myeloma cell lines were screened in 1,536-well plates with 500 cells, 5-uL per well for inhibition of cell viability (assessed by measuring ATP levels with CellTiterGlo).
2. NCATS MIPE 4.0 library of approved and investigational drugs were added using the Kalypsis pin tool. Wells treated with DMSO only for 100% viability and media only wells for 0% viability were used as controls.
3. The assay plates were covered and incubated for 48 hours in a 37C, 5% CO2 incubator with controlled humidity.
4. After 48 hours, CellTilter-GloTM luminescent substrate mix (Promega) reagent was added to the assay plate and plates we incubated for 5 min at room temperature.
5. Signal was measured as median relative luminescence units on a ViewLux (PerkinElmer) multiplate reader.
[1] Heske CM, Davis MI, Baumgart JT, Wilson K, Gormally MV, Chen L, Zhang X, Ceribelli M, Duveau DY, Guha R, Ferrer M, Arnaldez FI, Ji J, Tran HL, Zhang Y, Mendoza A, Helman LJ, Thomas CJ. Matrix Screen Identifies Synergistic Combination of PARP Inhibitors and Nicotinamide Phosphoribosyltransferase (NAMPT) Inhibitors in Ewing Sarcoma. Clin Cancer Res. 2017 Dec 1;23(23):7301-7311. doi: 10.1158/1078-0432.CCR-17-1121. Epub 2017 Sep 12. PMID: 28899971; PMCID: PMC6636827.
Potency is read from the fitted curve at half-maximal effect.

Row | SMILES | viability (% of DMSO) [%] | Potency
1 | CCCC[N+]1(C)[C@H]2CC(OC(=O)[C@H](CO)c3ccccc3)C[C@H]1[C@H]1O[C@H]12 (stereo not given in full) | 115 | 
2 | CC1=C(O)C(=O)C=C2C1=CC=C1[C@@]2(C)CC[C@@]2(C)[C@@H]3C[C@](C)(C(=O)O)CC[C@]3(C)CC[C@]12C |  | 1.87 µM (active)
3 | COc1cc2cc(c1Cl)N(C)C(=O)C[C@H](OC(=O)C(C)C)[C@]1(C)O[C@H]1[C@H](C)[C@@H]1C[C@@](O)(NC(=O)O1)[C@H](OC)C=CC=C(C)C2 | 15.4 | 
4 | c1ccc(CCCN2CCN(CCOC(c3ccccc3)c3ccccc3)CC2)cc1 | 99.7 | 
5 | Cc1ccccc1-n1c(Cn2ncc3c(N)ncnc32)nc2cccc(C)c2c1=O |  | 0.0235 µM (active)
6 | COc1cccc2c1[C@]13CCN(CC4CC4)[C@H](C2)[C@]1(OC)CCC(=O)C3 | 115 | 
7 | C[C@]12CC[C@H](O)CC1=CC[C@H]1[C@H]3CCC(=O)[C@@]3(C)CC[C@@H]12 | 83.6 | 
8 | Cc1c(C(=O)Nc2cccc(C(F)(F)F)c2)cc(-c2ccccc2)n1CCCN1CCOCC1 |  | 18.7 µM (active)
9 | COc1ccc2c(c1)[C@]13CCCCC1C(C2)N(C)CC3 (stereo not given in full) | 86.4 | 
10 | O=C(O)CNC(=O)c1c(O)c2ccccc2n(Cc2ccccc2)c1=O | 109 | 
11 | CC(C)(O)C=CC(=O)[C@](C)(O)[C@H]1[C@H](O)C[C@]2(C)[C@@H]3CC=C4[C@@H](C=C(O)C(=O)C4(C)C)[C@]3(C)C(=O)C[C@@]12C |  | 0.0209 µM (active)
12 | C[C@@H]1CC[C@H]2[C@@H](C)C(=O)O[C@@H]3O[C@@]4(C)CC[C@H]1[C@]32OO4 | 109 | 
13 | N#C[C@H](O[C@@H]1O[C@H](CO[C@@H]2O[C@H](CO)[C@H](O)[C@H](O)[C@H]2O)[C@H](O)[C@H](O)[C@H]1O)c1ccccc1 |  | 6.62 µM (active)
14 | COc1ccc(N(C(=O)Oc2c(C)cccc2C)c2ccnc(Nc3ccc(N4CCN(C)CC4)cc3)n2)c(OC)c1 |  | 2.96 µM (active)
15 | O=C(Oc1ccc([N+](=O)[O-])cc1)N1CCN(Cc2cccc(Oc3ccccc3)c2)CC1 | 87.7 | 
16 | O=[N+]([O-])c1ncc[nH]1 | 120 | 
17 | CC=C(C)C(=O)O[C@H]1C(C)=C2[C@@H]3OC(=O)[C@@](C)(O)[C@@]3(O)[C@@H](OC(=O)CCC)C[C@](C)(OC(C)=O)[C@@H]2[C@@H]1OC(=O)CCCCCCC | 130 | 
18 | Oc1ccc2c3c1O[C@H]1c4[nH]c5c(c4C[C@@]4(O)[C@@H](C2)N(CC2CC2)CC[C@]314)C[C@@]1(O)[C@H]2Cc3ccc(O)c4c3[C@@]1(CCN2CC1CC1)[C@H]5O4 | 131 | 
19 | CN1[C@H]2CC(O)C[C@H]1[C@H]1O[C@H]12 (stereo not given in full) | 127 | 
20 | CC(C)N[C@@H]1CCn2c(=O)[nH]c3cccc(c32)[C@@H]1O |  | 0.833 µM (active)

Row | SMILES | viability (% of DMSO) [%] | Potency
21 | C#CC1(O)CCC2C3CCC4=CC(=O)CCC4(C)C3CCC21C (stereo not given) | 119 | 
22 | NC1=NC(=O)N2CC12 (stereo not given) |  | 7.43 µM (active)
23 | CC(C)(C)[C@]1(O)C[C@@H]2OC(=O)C[C@@]23C(=O)O[C@@H]2OC(=O)[C@H](O)C213 (stereo not given in full) | 130 | 
24 | COC[C@H]1OC(=O)c2coc3c2[C@@]1(C)C1=C(C3=O)[C@@H]2CC[C@H](O)[C@@]2(C)C[C@@H]1OC(C)=O |  | 4.69 µM (active)
25 | C=C1C[C@H]2[C@H]3CCC(=O)[C@@]3(C)CC[C@@H]2[C@@]2(C)C=CC(=O)C=C12 |  | 18.7 µM (active)
26 | N=c1c2c(-c3ccccc3)c(-c3ccccc3)n(Cc3ccccc3)c2ncn1C1CCC(O)CC1 (stereo not given) |  | 3.72 µM (active)
27 | NC1CC1c1ccccc1 (stereo not given) | 75.6 | 
28 | CCOC(=O)c1cncn1[C@H](C)c1ccccc1 | 101 | 
29 | Cc1c(N)nc([C@H](CC(N)=O)NC[C@@H](N)C(N)=O)nc1C(=O)N[C@H](C(=O)N[C@@H](C)[C@H](O)[C@@H](C)C(=O)N[C@@H](C(=O)NCCc1nc(-c2nc(C(=O)NCCC[S+](C)C)cs2)cs1)[C@@H](C)O)C(O[C@H]1O[C@H](CO)[C@H](O)[C@@H](O)[C@@H]1O[C@H]1O[C@H](CO)[C@@H](O)[C@H](OC(N)=O)[C@H]1O)c1cnc[nH]1 (stereo not given in full) |  | 0.296 µM (active)
30 | CC=C(C)C(=O)N[C@@H](c1ccccc1)[C@@H](O)C(=O)O[C@H]1C[C@@]2(O)[C@@H](OC(=O)c3ccccc3)[C@@H]3[C@]4(OC(C)=O)CO[C@@H]4C[C@H](O)[C@@]3(C)C(=O)[C@H](OC(C)=O)C(=C1C)C2(C)C |  | 0.0012 µM (active)
31 | CC1(N2CCC(n3c([C@@H]4CCCNC4)nc4ccccc43)CC2)CCCCCCC1 |  | 14.8 µM (active)
32 | c1ccc2c(CN3CCNCC3)cccc2c1 | 77.6 | 
33 | COc1ccc(CC2NCCc3cc(OC)c(OC)cc32)cc1OC (stereo not given) | 101 | 
34 | CN[C@@H]1Cc2cccc3[nH]c(=O)n(c23)C1 | 114 | 
35 | CCc1c(C(=O)C(N)=O)c2c(OCC(=O)O)cccc2n1Cc1ccccc1 | 140 | 
36 | Cc1[nH]nc2ccc(-c3cncc(OC[C@@H](N)Cc4c[nH]c5ccccc45)c3)cc12 | 135 | 
37 | C[C@H]([C@H](O)CCC(C)(C)O)[C@H]1CC[C@@]2(O)C3=CC(=O)[C@@H]4C[C@@H](O)[C@@H](O)C[C@]4(C)[C@@H]3CC[C@]12C | 119 | 
38 | COc1cc([C@@H]2c3cc4c(cc3[C@@H](O)C3COC(=O)C32)OCO4)cc(OC)c1O (stereo not given in full) |  | 0.0148 µM (active)
39 | CCN1CCN(C(=O)Cc2ccc(Nc3ncc(F)c(Nc4ccc(C(=O)Nc5ccccc5Cl)cc4)n3)cc2)CC1 |  | 2.96 µM (active)
40 | C[C@]12CCC(=O)C(O)=C1CC[C@@H]1[C@H]3CCC(=O)[C@@]3(C)CC[C@@H]12 | 124 | 
